Screens deposited in PubChem BioAssay by National Center for Advancing Translational Sciences (NCATS).
HCMV antiviral: qHTS Assay for inhibitors of the human cytomegalovirus (HCMV); HFF cells, HCMV-luciferase reporter, 72 h; hits give low values; activity change, negative = inhibition, % at 57.5 µM; actives 4.5% (n = 410,000); AID 1259415, 2018; in the data active = activity change below about -60%; inconclusive = no clear call, values can overlap the other calls; inactive = above about -39%
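After 16 h attachment at 37C, HFF cells received test compound and HCMV-luciferase (1 PFU/cell); reporter luminescence read 72 h later, data normalized against buffer-only and known inhibitor Salinomycin.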
Marburg entry inh: qHTS for inhibitors of binding or entry into cells for Marburg Virus | Marburg virus pseudotyped entry inhibition, cell reporter | Potency, µM (highest dose often 37.8 µM), for the others: at the highest dose activity change, negative = inhibition, usual class: inhibitors | actives 1.8% (n = 300,000) | AID 540276, 2011; calls by dose curve; tested in HEK293 cells; also: potency is read from the fitted curve at half-maximal effect
Pf growth 48h: Primary qHTS for delayed death inhibitors of the malarial parasite plastid, 48 hour incubation; AID 504832, 2011; actives 5.9% (n = 310,000); Potency, µM (series often up to 28.7 µM), for the others: top-dose activity change, negative = inhibition, hits mostly inhibitors; P. falciparum luciferase growth in erythrocytes, 48 h; also: potency is read from the fitted curve at half-maximal effect
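In quantitative HTS format, infected erythrocytes bearing luciferase-reporter parasites were treated for a single generation at 37 C. Luminescence after adding detection reagent served as the growth measure.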
Pf growth 96h: Primary qHTS for delayed death inhibitors of the malarial parasite plastid, 96 hour incubation | P. falciparum luciferase reporter growth, 96 h | Potency, µM (highest dose often 28.7 µM), inactives show at the highest dose activity change, negative = inhibition, usual class: inhibitors | actives 6.9% (n = 320,000); also: potency is read from the fitted curve at half-maximal effect
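Infected RBCs, 2% Hct / 0.05% parasitemia final; luciferase-reporter P. falciparum; cpd 96 h, 37 C, 5% CO2; luciferase detection reagent; luminescence.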
LASV entry inh: qHTS for Inhibitors of binding or entry into cells for Lassa Virus; Lassa virus pseudotype entry inhibition, cell reporter; Potency, µM (series often up to 37.9 µM), for the others: top-dose activity change, negative = inhibition, usual class: inhibitors; actives 1.2% (n = 300,000); AID 540256, 2011; calls by dose curve; tested in HEK293 cells; also: potency is read from the fitted curve at half-maximal effect; nearly all actives have a fitted effect of over 50% in size
HCV inhibitor: qHTS Assay for Inhibitors of Hepatitis C Virus (HCV); Huh7.5.1 HCVcc-Cre infection, luciferase reporter, 44 h; Potency, µM (titrated, usually from 41.8 µM), for the others: at the top dose activity change, negative = inhibition, hits mostly inhibitors; actives 3.4% (n = 340,000); also: potency is read from the fitted curve at half-maximal effect
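Seed cells (1,000/well) for 4 h; treat with compound and infect with HCVcc-Cre, moi about 0.5. Incubate 44 h, then detect luciferase activity.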
* marks the source's active call; other numbers are inactive results; u = inconclusive; x = no result shown; + = active, no number; [ ] = remark or other dose. Most compounds without a hit are left out; they make up all but 14% or so of the library. Unless noted, calls follow the shape of the dose curve; as a rule, active = well fitted inhibition curve with a large enough effect; inconclusive = small, poorly fitted or top-dose-only effect, or another doubt; inactive = no such curve, though single readings can be large or run the other way. % is scaled to controls: 0 for no effect and ±100 for the full control effect.

SMILES	HCMV antiviral	Marburg entry inh	Pf growth 48h	Pf growth 96h	LASV entry inh	HCV inhibitor
C=CCSc1nnc2nc3[nH]c4c(C)cccc4c3nn12	89	u	u	x	3%	9%
Cc1nc2ccccn2c(=O)c1NC(=O)c1ccccc1Cl	83	x	x	x	6%[46.1 µM]	x
Cc1ccc(-c2csc(NC(=O)C3=NN(C4CCS(=O)(=O)C4)C(=O)CC3)n2)cc1 (stereo not drawn)	-12	x	64%	11%	x	7%
CCCCS(=O)(=O)c1oc(-c2ccc(F)cc2)nc1S(=O)(=O)c1ccc(C)cc1	-100*	10µM*	x	x	u	x
O=C(O)C=C(Br)Br	-5	x	31%	41%	x	37%
CCCCn1c(C)cc2c(c1=O)C1O[C@](c3ccsc3)(Cc3ccccc31)O2	x	x	u	5%[5.75 µM]	x	x
CCOC(=O)Cc1nnc2c(Nc3ccc(Cl)cc3)nc3nonc3n12	-74*	u	u	x	u	u
CS(=O)(=O)c1ccc(Cl)c(NC(=O)CN2CCN(C(=O)c3cccs3)CC2)c1	-12	-9%[46.1 µM]	x	x	-6%[46.1 µM]	-3%
Cc1cccc(C)c1Nc1nnc(SCC(=O)NC2CCS(=O)(=O)C2)s1 (stereo not drawn)	-20	4%	0%	-12%	8%	12%
COCCCNC(=O)CCc1nc2cccnc2n1Cc1ccccc1	-17	16%	31%	8.3µM*	7%	25%
CCC(C(=O)c1ccc(O)cc1)c1ccccc1 (stereo not drawn)	-27	-13%	13µM*	54%	26%	-16%
Cc1ccc(S(=O)(=O)NCC(Nc2cccc(Cl)c2)c2ccccc2)cc1 (stereo not drawn)	-103*	u	x	x	u	x
CNc1cncc(-c2cccnc2)n1	48	x	x	x	x	x
O=c1c2ccccc2[nH]c2ccc(F)cc12	u	2%[46.1 µM]	u	3%	7%	u
CCOc1ccc(/C=N/NC(=O)c2cc3ccccc3cc2OC)cc1	u	x	-24%	u	x	u
COc1ccc(C(C(=O)NC(C)(C)C)N(C(=O)CCC(=O)Nc2cc(C)on2)c2cccc(F)c2)cc1 (stereo not drawn)	4	u	u	29%	16%	-11%
CCN1C(=O)[C@H]2[C@@H](c3ccc(C)cc3)N3C(=O)N(c4cccc(Cl)c4)C(=O)[C@@]3(CC(C)C)[C@H]2C1=O	-21	x	u	8.3µM*	x	-17%
CCc1nc2ccc(C(=O)Nc3cccc(OCC(=O)N(C)C)c3)cn2c1N(CC)CCOC	-11	x	x	x	x	x
O=C1CC(Sc2nnc(-c3ccccc3O)o2)C(=O)N1c1ccccc1 (stereo not drawn)	-32	-6%	17%	56%	9.2µM*	25%
CCCCCCSc1ccc(-c2nc3ccc(C)cn3c2NC2CCCCC2)cc1	17	x	9.3µM*	13µM*	x	29%
CCC1CCC2(CC1)NNC(=S)NN2	-62*	-26%	x	u	-14%	0%
Cc1cc(=O)oc2c(C)c(OCC(=O)N3CCN(C(=O)C4COc5ccccc5O4)CC3)ccc12 (stereo not drawn)	27	x	10µM*	9.3µM*	x	13%
CC1(C)Cc2c(cnn2-c2ccccc2)C(=O)/C1=N\NC(=O)c1ccncc1	42	16%	x	x	u	13%
Cc1nc(-c2cccc(S(=O)(=O)N3CCC(C(=O)NCc4ccccc4Cl)CC3)c2)no1	-9	x	x	x	6%[46.1 µM]	x
Cc1cc(NC(=O)CSc2nnc(-c3ccccc3)c(-c3ccccc3)n2)no1	-62*	u	3%	-2%	u	u
CC1CN(C(=O)COC(=O)c2cc(=O)[nH]c3ccccc23)CC(C)O1 (stereo not drawn)	6	x	x	x	x	x
